In all, about 310,000 compounds went through this assay and about 3,600 (1.2%) were called active.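 How the source made its calls: active means ratio plate-corrected score three or more library SD toward inhibition, starting fluorescence score within five deviations; inactive means the rest.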 Shown is part of a subset that was picked to be rich in actives.
What follows are compounds tested against Anoctamin-1 (Mus musculus) (UniProt Q8BHY3) (assay: blockers of mouse ANO1 Ca-activated Cl channel – cell-based, HTS, primary screen (AID 588511;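 on normalized B-score (activity score, 25-100; higher = stronger inhibition): score derived from kinetic fluorescence span divided by baseline fluorescence per well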)). Conditions: HEK293 TMEM16A/YFP iodide influx fluorescence, ionomycin; at 10 µM.
Anoctamin-1 (Mus musculus), sequence (Q8BHY3 whole entry, looked up): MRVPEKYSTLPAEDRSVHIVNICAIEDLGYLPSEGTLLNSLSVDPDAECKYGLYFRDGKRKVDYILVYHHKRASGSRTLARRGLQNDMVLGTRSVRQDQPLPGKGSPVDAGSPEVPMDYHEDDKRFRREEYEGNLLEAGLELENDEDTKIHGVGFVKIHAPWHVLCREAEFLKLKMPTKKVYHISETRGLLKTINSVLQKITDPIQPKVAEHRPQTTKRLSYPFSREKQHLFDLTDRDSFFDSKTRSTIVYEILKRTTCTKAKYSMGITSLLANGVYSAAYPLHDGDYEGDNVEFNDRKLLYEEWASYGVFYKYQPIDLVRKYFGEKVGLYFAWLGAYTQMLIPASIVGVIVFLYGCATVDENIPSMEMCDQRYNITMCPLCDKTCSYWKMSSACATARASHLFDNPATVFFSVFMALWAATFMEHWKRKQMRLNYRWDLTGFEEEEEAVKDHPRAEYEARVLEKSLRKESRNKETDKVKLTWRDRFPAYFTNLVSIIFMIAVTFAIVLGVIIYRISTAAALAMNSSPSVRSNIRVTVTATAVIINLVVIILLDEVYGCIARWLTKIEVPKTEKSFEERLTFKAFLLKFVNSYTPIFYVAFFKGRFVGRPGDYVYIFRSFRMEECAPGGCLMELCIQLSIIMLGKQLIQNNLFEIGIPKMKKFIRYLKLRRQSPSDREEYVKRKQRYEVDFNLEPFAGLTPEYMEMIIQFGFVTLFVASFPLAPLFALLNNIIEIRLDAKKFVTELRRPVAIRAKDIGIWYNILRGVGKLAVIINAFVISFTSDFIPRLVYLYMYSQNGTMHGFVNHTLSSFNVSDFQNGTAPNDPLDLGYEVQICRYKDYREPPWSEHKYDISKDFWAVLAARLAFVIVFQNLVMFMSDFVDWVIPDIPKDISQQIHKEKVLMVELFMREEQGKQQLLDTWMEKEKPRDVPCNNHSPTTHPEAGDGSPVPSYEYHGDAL

Compound | normalized B-score (activity score, 25-100; higher = stronger inhibition)
Cc1snc(SCc2c(F)cccc2Cl)c1C#N | inactive
Cc1ccc(-c2c[n+](=O)c3c(n2[O-])CCC3)cc1 | inactive
COCCN(C(=O)CCC(=O)Nc1nccs1)C(C(=O)NCCC(C)C)c1ccc(F)cc1 (configuration not stated) | inactive
O=C(/C=C/c1ccc(F)cc1)Nc1cccc(S(=O)(=O)Nc2cccc(C(F)(F)F)c2)c1 | inactive
COc1ccc(NC(=O)c2ccccc2[N+](=O)[O-])cc1OC | inactive
CC(=O)N(C1=C(Cl)C(=O)c2ccccc2C1=O)c1ccc(C(=O)O)cc1 | 100 (active)
Clc1ccccc1SCc1nc2ccccc2[nH]1 | inactive
CCc1cc2c(NC(Cc3ccccc3)C(=O)O)ncnc2s1 (configuration not stated) | inactive
CN1/C(=C\C(=O)c2oc3ccccc3c2N)C(C)(C)c2ccccc21 | inactive
COCCCNC(=O)C1CCN(c2ccc(N3CCOCC3)nn2)CC1 | inactive
CNC(=O)c1[nH]cnc1C(=O)N[C@@H](CC(C)C)C(=O)OCc1ccccc1 | 25 (active)
Cc1noc(C)c1-c1nc(CSc2ccc(Cl)cc2)no1 | inactive
COc1ccc2oc(C(=O)NCC(Cc3ccccc3)N(C)C)c(C)c2c1 (configuration not stated) | inactive
CN(C(=O)COC(=O)c1ccc(Br)o1)c1c(N)n(Cc2ccccc2)c(=O)[nH]c1=O | inactive
CO/N=C/CC(=O)c1ccc(OC)cc1 | inactive
O=C(CSc1nnc(-c2cccs2)n1Cc1ccccc1)N1CCc2ccccc2C1 | inactive
COc1ccc(-c2nnc(SCC(=O)c3ccc4c(c3)OCCO4)o2)cc1 | inactive
CCN(Cc1ccccc1)C(=O)CN1C(=S)NC(C)(C)CC1C (configuration not stated) | inactive
Cc1cc(-c2ccc(C)c(S(=O)(=O)Nc3ccc(S(N)(=O)=O)cc3)c2)on1 | inactive
CCCCCCCCCCOC(=O)Cn1c(COc2cccc(OC)c2)[n+](C)c2ccccc21 | inactive
CCCOc1ccc(C2=CSC3=NCCN23)cc1Cl | inactive
COc1cccc(C(O)c2nc3ccccc3n2C)c1 (configuration not stated) | inactive
Cc1ccc(C(=O)CSc2ccccc2C(=O)O)cc1 | inactive
Cc1cc(C(=O)NC2CCCc3c2cnn3-c2cccc(C)c2C)c(C)o1 (configuration not stated) | inactive
COc1ccc(C(=O)NC(=S)NNC(=O)c2c(-c3ccccc3)noc2C)cc1 | 100 (active)
O=C(OCC1O[C@@H](OC(=O)c2cc(O)c(O)c(O)c2)[C@@H](OC(=O)c2cc(O)c(O)c(O)c2)[C@@H](OC(=O)c2cc(O)c(O)c(O)c2)[C@@H]1OC(=O)c1cc(O)c(O)c(O)c1)c1cc(O)c(O)c(O)c1 (some centres not stated) | inactive

Compound | normalized B-score (activity score, 25-100; higher = stronger inhibition)
O=C(CC(O)(C(F)(F)F)C(F)(F)F)Nc1ccc(Cl)c(Cl)c1 | 100 (active)
CCOC(=O)c1ccc(NC(=O)c2cccnc2)cc1 | inactive
CO[C@@H]1[C@@H](OC(N)=O)[C@@H](O)C(Oc2ccc3c(O)c(NC(=O)c4ccc(O)c(CC=C(C)C)c4)c(=O)oc3c2C)OC1(C)C (some centres not stated) | inactive
Cc1cc(C)c2c(-n3cccc3)c(C(=O)NNS(=O)(=O)c3ccc(F)cc3)sc2n1 | inactive
COCCCN1C(=O)c2ccc(C(=O)OCC(=O)NCc3ccccc3OC)cc2C1=O | inactive
CC(Sc1nnc(Cc2ccc([N+](=O)[O-])cc2)o1)C(N)=O (configuration not stated) | inactive
Cn1c(=O)cc(OCCCC(=O)N2CCN(Cc3ccc4c(c3)OCO4)CC2)c2ccccc21 | inactive
O=C(N[C@@H](Cc1ccccc1)C(=O)OCc1ccccc1)c1nc[nH]c1C(=O)N[C@@H](Cc1ccccc1)C(=O)OCc1ccccc1 | inactive
COc1ccc(S(=O)(=O)NCCc2c[nH]c3ccccc23)cc1OC | inactive
Cc1nc(CNS(=O)(=O)c2ccc(Oc3ccccc3)cc2)cs1 | 100 (active)
Cc1ccc(-n2ncc3c(N4CCN(c5ccc(F)cc5)CC4)ncnc32)c(C)c1 | 100 (active)
COc1ccccc1-n1c(SCC(=O)Nc2cccc(C(=O)O)c2)nnc1-c1ccccc1O | inactive
CCOC(=O)[C@H]1[C@H]2COc3ccc(Cl)cc3[C@@H]2N2C(=O)c3cc(C)ccc3NC(=O)[C@@]12C | inactive
CCCC(=O)Nc1ccccc1N1CCN(C(=O)c2ccccc2)CC1 | 25 (active)
O=C1c2ccccc2C(Nc2ccc3c(c2)OCCO3)N1Cc1ccco1 (configuration not stated) | 100 (active)
Nc1nnc(SCC(=O)OCc2ccc(Cl)c(Cl)c2)s1 | inactive
COc1ccc(-c2nnc(NC(=O)CS(=O)(=O)c3ccc(Cl)cc3)o2)c(OC)c1 | inactive
COc1ccc(CCNC(=O)C2CCCN(Cc3nc(-c4cccc(Cl)c4)oc3C)C2)cc1OC (configuration not stated) | 100 (active)
Cc1cc(OC(=O)c2ccc(Cl)cc2)cc(=O)n1C | inactive
COc1ccc(/C(C)=N\NC(=O)c2ccc(-c3ccccc3)cc2)c(F)c1 | inactive
O=S(=O)(NCc1ccc(Cl)cc1Cl)c1cccs1 | inactive
CCOc1cc(/C=C2/C(=N)N3OC(C)=CC3=NC2=O)ccc1OC | inactive
Cc1ccc(CNS(=O)(=O)CCNC(=O)c2ccccc2)cc1 | inactive
Cc1oc2c(F)c(F)c(F)c(F)c2c1S(=O)(=O)Nc1cccc(C(F)(F)F)c1 | 100 (active)
C=CCC(CC=C)(C(N)=O)c1ccccc1 | inactive
O=C(N/N=C/c1cc(Cl)cc([N+](=O)[O-])c1O)C(O)(c1ccccc1)c1ccccc1 | 100 (active)

Reference: PubChem BioAssay AID588511 (Johns Hopkins Ion Channel Center, 2011)
